From ChEMBL document CHEMBL1961873, “Compounds: GSK PKIS; Assays: Nanosyn kinase panel” (2012)

Experiments:
[1] = target: Sphingosine kinase 1 (Homo sapiens) (UniProt Q9NYA1); conditions: at 1 µM;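 also: mean SPHK1 inhibition value reported from the GSK PKIS kinase panel screen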
[2] = target: T1, Sphingosine kinase 2 (Homo sapiens) (UniProt Q9NRA0); conditions: at 0.1 µM
T1 sequence (whole entry): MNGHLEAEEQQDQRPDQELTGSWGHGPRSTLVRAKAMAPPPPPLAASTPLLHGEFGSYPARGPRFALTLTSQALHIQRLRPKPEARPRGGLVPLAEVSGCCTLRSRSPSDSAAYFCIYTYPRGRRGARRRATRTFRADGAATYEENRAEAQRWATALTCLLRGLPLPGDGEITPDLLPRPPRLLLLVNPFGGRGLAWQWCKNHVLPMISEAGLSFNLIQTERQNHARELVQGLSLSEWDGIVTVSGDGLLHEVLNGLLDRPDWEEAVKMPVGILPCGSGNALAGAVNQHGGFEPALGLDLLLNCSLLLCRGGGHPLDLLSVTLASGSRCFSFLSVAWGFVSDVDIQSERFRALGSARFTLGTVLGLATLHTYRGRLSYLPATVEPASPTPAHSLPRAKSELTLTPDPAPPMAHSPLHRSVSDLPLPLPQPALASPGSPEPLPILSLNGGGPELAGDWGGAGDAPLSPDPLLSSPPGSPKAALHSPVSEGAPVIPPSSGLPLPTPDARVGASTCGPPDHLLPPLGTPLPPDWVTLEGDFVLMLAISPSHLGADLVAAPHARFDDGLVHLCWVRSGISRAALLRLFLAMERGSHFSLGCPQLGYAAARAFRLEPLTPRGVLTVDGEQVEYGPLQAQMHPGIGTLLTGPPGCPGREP

[3] = target: T1, Sphingosine kinase 2 (Homo sapiens); conditions: at 1 µM
[4] = target: Casein kinase II subunit alpha (Homo sapiens) (UniProt P68400); conditions: at 0.1 µM
[5] = target: Casein kinase II subunit alpha (Homo sapiens) (UniProt P68400); conditions: at 1 µM
[6] = target: T2, Inhibitor of nuclear factor kappa-B kinase subunit alpha (Homo sapiens) (UniProt O15111); conditions: at 0.1 µM
T2 sequence (whole entry): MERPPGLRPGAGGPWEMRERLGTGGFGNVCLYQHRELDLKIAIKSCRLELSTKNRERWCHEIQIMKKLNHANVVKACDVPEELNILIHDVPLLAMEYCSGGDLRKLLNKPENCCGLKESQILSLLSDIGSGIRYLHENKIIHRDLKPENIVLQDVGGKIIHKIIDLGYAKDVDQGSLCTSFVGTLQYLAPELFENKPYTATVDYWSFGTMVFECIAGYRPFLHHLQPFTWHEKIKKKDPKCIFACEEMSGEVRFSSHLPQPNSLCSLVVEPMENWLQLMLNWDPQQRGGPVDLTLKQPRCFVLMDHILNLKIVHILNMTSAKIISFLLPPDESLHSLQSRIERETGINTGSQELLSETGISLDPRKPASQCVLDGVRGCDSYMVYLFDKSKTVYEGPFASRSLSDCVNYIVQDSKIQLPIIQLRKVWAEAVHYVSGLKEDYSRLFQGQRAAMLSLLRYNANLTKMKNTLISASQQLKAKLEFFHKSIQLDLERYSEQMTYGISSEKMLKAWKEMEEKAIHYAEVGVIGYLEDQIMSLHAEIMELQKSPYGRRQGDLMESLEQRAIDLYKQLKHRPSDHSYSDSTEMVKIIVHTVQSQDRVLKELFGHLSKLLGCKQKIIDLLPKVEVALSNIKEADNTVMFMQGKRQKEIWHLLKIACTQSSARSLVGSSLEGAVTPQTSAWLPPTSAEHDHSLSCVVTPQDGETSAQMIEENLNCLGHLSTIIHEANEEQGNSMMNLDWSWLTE

[7] = target: T2, Inhibitor of nuclear factor kappa-B kinase subunit alpha (Homo sapiens); conditions: at 1 µM
[8] = target: T3, Inhibitor of nuclear factor kappa-B kinase subunit beta (Homo sapiens) (UniProt O14920); conditions: at 0.1 µM
T3 sequence (whole entry): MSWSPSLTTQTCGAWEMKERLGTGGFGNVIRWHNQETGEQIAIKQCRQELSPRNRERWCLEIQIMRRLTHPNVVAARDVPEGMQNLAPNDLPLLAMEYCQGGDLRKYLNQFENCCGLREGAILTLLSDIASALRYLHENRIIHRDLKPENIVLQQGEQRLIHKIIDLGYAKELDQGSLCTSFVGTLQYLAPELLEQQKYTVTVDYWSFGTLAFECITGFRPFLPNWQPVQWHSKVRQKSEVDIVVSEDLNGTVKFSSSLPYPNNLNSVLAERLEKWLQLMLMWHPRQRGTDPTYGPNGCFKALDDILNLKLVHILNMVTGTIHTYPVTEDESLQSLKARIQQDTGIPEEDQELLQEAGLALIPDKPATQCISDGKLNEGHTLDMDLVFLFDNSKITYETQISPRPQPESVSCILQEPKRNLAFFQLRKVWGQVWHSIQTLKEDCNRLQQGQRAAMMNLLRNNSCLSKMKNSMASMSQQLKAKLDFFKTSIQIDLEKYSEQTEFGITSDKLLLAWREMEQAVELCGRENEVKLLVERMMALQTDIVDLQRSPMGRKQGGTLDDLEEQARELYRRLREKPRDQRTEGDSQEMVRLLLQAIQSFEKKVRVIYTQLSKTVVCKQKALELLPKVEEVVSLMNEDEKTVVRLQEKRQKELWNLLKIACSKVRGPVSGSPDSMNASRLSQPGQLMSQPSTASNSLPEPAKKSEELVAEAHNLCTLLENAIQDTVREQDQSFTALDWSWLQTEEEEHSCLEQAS

[9] = target: T3, Inhibitor of nuclear factor kappa-B kinase subunit beta (Homo sapiens); conditions: at 1 µM
[10] = target: T4, Inhibitor of nuclear factor kappa-B kinase subunit epsilon (Homo sapiens) (UniProt Q14164); conditions: at 0.1 µM
T4 sequence (whole entry): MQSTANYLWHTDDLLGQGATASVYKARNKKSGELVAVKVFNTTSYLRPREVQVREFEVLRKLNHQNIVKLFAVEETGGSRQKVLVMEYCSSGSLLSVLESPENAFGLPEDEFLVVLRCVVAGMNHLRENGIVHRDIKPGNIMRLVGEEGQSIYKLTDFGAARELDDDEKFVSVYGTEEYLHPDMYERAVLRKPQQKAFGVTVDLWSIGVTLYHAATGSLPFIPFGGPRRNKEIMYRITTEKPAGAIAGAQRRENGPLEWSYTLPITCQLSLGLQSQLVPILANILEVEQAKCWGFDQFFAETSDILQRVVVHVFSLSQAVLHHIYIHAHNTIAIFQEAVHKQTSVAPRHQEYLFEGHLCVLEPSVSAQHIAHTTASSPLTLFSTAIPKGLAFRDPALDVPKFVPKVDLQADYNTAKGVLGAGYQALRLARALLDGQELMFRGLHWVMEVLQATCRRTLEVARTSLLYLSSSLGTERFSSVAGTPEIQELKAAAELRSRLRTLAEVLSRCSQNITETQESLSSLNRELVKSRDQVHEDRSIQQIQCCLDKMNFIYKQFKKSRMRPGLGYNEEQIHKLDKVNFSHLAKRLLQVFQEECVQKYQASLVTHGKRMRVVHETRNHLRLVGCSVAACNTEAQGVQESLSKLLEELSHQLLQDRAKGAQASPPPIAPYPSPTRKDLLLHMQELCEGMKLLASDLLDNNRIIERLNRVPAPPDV

[11] = target: T4, Inhibitor of nuclear factor kappa-B kinase subunit epsilon (Homo sapiens); conditions: at 1 µM
[12] = target: T5, Serine/threonine-protein kinase Nek1 (Homo sapiens) (UniProt Q96PY6); conditions: at 0.1 µM
T5 sequence (whole entry): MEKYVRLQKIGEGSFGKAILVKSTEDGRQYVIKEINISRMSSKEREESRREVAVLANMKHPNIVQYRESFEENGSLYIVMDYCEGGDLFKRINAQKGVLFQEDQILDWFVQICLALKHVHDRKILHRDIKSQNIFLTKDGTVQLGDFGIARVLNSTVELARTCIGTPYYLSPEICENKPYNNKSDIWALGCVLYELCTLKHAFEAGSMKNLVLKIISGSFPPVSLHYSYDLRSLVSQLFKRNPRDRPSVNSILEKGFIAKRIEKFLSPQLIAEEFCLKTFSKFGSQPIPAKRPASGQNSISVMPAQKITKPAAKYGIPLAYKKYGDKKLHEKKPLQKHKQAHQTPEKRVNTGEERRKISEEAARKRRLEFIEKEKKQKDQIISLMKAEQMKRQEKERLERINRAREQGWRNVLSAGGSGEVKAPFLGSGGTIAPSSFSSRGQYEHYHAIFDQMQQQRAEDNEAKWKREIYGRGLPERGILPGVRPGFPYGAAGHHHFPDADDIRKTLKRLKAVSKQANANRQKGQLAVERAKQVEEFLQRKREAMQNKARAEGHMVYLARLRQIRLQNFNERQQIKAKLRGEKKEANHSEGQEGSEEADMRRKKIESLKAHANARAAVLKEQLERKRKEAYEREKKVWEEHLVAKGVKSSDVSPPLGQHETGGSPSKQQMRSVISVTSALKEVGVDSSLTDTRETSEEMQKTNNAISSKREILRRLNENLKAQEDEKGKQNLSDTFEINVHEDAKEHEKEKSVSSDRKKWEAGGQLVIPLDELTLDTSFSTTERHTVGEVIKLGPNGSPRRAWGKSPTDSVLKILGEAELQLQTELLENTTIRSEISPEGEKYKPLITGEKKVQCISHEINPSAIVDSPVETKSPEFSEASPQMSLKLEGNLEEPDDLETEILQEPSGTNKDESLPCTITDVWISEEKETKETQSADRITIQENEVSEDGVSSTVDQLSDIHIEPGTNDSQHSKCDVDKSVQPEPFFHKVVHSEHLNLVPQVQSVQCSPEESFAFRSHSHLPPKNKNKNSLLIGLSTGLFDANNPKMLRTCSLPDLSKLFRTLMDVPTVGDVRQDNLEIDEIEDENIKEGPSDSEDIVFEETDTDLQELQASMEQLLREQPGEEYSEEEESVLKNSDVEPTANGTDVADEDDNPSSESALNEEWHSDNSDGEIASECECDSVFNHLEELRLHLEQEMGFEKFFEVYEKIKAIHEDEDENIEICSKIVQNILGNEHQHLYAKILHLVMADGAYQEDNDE

[13] = target: T5, Serine/threonine-protein kinase Nek1 (Homo sapiens); conditions: at 1 µM
[14] = target: T6, Serine/threonine-protein kinase Nek2 (Homo sapiens) (UniProt P51955); conditions: at 0.1 µM
T6 sequence (whole entry): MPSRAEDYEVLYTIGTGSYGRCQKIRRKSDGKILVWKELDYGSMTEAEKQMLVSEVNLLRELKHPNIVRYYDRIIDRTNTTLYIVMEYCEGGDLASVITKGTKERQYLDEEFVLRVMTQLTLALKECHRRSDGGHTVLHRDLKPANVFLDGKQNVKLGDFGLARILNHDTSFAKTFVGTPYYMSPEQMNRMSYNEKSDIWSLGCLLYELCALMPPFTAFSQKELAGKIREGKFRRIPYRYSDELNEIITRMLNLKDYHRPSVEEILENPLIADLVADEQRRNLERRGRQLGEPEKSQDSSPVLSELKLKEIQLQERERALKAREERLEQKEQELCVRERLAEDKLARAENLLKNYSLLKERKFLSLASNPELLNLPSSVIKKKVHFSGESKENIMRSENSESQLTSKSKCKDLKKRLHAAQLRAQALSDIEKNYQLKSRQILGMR

[15] = target: T6, Serine/threonine-protein kinase Nek2 (Homo sapiens); conditions: at 1 µM
[16] = target: Serine/threonine-protein kinase Nek6 (Homo sapiens) (UniProt Q9HC98); conditions: at 0.1 µM
[17] = target: Serine/threonine-protein kinase Nek6 (Homo sapiens) (UniProt Q9HC98); conditions: at 1 µM
[18] = target: Serine/threonine-protein kinase Nek7 (Homo sapiens) (UniProt Q8TDX7); conditions: at 0.1 µM
[19] = target: Serine/threonine-protein kinase Nek7 (Homo sapiens) (UniProt Q8TDX7); conditions: at 1 µM
[20] = target: T7, Serine/threonine-protein kinase Nek9 (Homo sapiens) (UniProt Q8TD19); conditions: at 0.1 µM;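 also: reported value is the mean percent inhibition of NEK9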
T7 sequence (whole entry): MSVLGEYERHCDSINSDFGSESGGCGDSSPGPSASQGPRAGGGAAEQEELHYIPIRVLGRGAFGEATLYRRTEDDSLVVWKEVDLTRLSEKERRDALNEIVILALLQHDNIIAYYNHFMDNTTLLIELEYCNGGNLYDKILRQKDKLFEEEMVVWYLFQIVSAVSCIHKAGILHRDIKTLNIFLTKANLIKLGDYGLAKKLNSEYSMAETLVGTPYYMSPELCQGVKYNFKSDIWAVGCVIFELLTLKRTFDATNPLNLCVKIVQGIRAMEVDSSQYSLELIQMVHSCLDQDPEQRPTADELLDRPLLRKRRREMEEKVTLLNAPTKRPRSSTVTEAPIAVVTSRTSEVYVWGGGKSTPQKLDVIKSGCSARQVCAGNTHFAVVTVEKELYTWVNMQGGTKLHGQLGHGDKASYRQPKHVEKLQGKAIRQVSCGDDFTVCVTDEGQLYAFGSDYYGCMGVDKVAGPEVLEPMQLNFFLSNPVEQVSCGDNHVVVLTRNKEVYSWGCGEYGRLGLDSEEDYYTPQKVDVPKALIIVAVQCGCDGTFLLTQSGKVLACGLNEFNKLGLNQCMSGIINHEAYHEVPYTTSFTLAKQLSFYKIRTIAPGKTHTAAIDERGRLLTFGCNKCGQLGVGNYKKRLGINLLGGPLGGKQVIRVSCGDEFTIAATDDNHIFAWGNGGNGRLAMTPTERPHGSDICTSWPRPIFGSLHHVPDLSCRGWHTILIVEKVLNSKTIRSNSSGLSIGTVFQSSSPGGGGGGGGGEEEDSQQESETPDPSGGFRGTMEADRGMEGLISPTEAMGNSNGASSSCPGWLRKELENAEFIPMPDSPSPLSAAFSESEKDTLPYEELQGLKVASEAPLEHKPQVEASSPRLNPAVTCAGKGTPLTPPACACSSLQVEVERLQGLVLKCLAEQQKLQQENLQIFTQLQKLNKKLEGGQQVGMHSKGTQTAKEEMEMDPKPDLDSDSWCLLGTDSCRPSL

Sphingosine kinase 1 (Homo sapiens), sequence (Q9NYA1 whole entry): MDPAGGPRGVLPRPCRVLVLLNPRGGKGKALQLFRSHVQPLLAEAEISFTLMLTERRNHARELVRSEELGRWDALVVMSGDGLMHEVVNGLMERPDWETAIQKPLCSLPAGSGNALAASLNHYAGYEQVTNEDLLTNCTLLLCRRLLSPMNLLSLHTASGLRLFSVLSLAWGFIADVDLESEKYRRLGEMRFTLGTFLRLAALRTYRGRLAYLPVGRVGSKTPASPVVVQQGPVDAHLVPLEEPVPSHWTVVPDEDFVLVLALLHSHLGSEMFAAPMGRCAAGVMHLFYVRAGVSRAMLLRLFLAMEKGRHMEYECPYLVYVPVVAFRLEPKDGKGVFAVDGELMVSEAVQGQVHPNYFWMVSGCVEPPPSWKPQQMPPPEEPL
Serine/threonine-protein kinase Nek7 (Homo sapiens), sequence (Q8TDX7 whole entry, looked up): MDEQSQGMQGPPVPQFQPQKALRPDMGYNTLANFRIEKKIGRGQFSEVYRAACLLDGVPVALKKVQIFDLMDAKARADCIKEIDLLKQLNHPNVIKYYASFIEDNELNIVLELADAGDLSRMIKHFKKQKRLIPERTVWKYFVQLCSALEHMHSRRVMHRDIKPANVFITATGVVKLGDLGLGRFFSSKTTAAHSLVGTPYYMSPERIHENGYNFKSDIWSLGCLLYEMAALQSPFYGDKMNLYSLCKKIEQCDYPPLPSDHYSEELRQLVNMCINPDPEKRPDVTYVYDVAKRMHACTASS
Casein kinase II subunit alpha (Homo sapiens), sequence (P68400 whole entry, looked up): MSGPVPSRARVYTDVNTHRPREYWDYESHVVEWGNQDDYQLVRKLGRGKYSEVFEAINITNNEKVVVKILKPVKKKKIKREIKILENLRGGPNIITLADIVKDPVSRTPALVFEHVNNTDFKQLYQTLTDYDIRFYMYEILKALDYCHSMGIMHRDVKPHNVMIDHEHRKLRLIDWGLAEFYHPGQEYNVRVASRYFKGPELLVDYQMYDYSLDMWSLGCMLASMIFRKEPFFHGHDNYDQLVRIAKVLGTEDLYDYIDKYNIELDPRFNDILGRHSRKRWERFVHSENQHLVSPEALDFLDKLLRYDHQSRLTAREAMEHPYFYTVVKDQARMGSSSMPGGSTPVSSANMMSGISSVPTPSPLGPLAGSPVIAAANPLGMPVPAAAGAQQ
Serine/threonine-protein kinase Nek6 (Homo sapiens), sequence (Q9HC98 whole entry): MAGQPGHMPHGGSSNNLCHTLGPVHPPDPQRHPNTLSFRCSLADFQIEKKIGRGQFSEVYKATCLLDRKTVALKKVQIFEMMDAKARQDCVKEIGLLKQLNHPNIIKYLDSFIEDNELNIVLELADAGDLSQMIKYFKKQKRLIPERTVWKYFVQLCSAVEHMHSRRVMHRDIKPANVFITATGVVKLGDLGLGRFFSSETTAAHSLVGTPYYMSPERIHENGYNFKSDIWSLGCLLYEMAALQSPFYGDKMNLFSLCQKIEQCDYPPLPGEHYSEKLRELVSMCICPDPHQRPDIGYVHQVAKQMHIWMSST

Compound	inhibition [1] [%]	inhibition [2] [%]	inhibition [3] [%]	inhibition [4] [%]	inhibition [5] [%]	inhibition [6] [%]	inhibition [7] [%]	inhibition [8] [%]	inhibition [9] [%]	inhibition [10] [%]	inhibition [11] [%]	inhibition [12] [%]	inhibition [13] [%]	inhibition [14] [%]	inhibition [15] [%]	inhibition [16] [%]	inhibition [17] [%]	inhibition [18] [%]	inhibition [19] [%]	inhibition [20] [%]
CS(=O)(=O)CCNCc1nc(-c2ccc3ncnc(Nc4ccc(F)c(Cl)c4)c3c2)cs1	0.42	0.49	-0.93	1.14	5.94	-4.65	-4.39	-0.32	1.99	1.53	2.88	-0.13	1.85	2.32	2.06	3.94	4.01	-1.48	1.7	0.58
CS(=O)(=O)Nc1ccc(N/C=C2\C(=O)Nc3ccccc32)cc1	0.22	-1.15	0.65	2.93	0.34	-1.19	13.7	-4.89	-1.38	-4.27	7.71	-1.43	-2.34	-2.87	-3.33	-1.58	-2.98	-4.38	-3.48	-0.57
NS(=O)(=O)c1cccc(-c2ccc3c(NC(=O)C4CC4)n[nH]c3c2)c1	2.86	0.74	-0.18	0.11	-0.44	11.4	5.2	-0.49	-1.55	-4.07	-3.2	-0.9	-0.76	-1.41	-0.18	-1.88	-0.37	1.22	-2.64	4.44
